Inconclusive results are not listed. A number with no mark means an inactive call. Calls of active or inactive are those of the source. Calls follow the shape of the dose curve; as a rule, active = well fitted activation curve with a large enough effect in the repeat runs; inconclusive = weak or mixed curves; inactive = flat fitted curve, though single readings scatter.
Assay: A CellTox Green Cytotoxicity Assay to monitor cytotoxicity in HepG2 cells - 16 hour (AID 1224876); also: nearly all actives have a fitted effect of over 45% in size
Details: CellTox Green fluorescence; series mostly up to 76.8 µM; cytotoxicity increase: at the top concentration
Description: National Center for Advancing Translational Sciences [NCATS]
NIH Chemical Genomics Center [NCGC]
U.S. Environmental Protection Agency [EPA]
National Institutes of Environmental Health Sciences [NIEHS]
National Toxicology Program [NTP]
Cell-based models are critical for drug discovery. Determining the natural cytotoxic effects resulting from test compounds is an essential research activity. A CellTox Green Cytotoxicity Assay to monitor cytotoxicity in real time of continues cell culture during 40 hours of the compound treatment was used to screen Tox21 10K library compounds in HepG2 cells. CellTox Green Cytotoxicity Assay is a nonlytic, homogeneous, biofluorescent method to measure cytotoxicity in cell culture after experimental manipulation. The assay system uses a proprietary asymmetric cyanine dye that is excluded from viable cells but preferentially stains the dead cell's DNA. […] Viable cells produce no appreciable increases in fluorescence. Therefore, the fluorescence signal produced by the binding interaction with dead cell DNA is proportional to cytotoxicity.
The mixture of HepG2 cell suspension and reagents were dispensed at 600cells/6 ul/well in 1536-well tissue culture treated black solid bottom plates using a Multidrop dispenser. After the assay plates were incubated at a 37 C/5% CO2 incubator for 5 hours, 23 nL of compounds dissolved in DMSO, positive and negative controls was transferred to the assay plate by a pintool work station. The plates were incubated at 37 C for 40 hours. The fluorescence intensity were measured at 0h, 8h, 16h, 24h, 32h and 40h time points using ViewLux plate reader during compound treatment.
% is scaled to controls: 0 for no effect and ±100 for the full control effect; potency is read from the fitted curve at half-maximal effect.

Row | SMILES | cytotoxicity increase | Potency
1 | CC(C)(C)N | 0.182% | –
2 | CCCCCC1CCC(=O)O1 (stereo not given) | 8.86% | –
3 | O=C(Nc1ccc2c(c1)Cc1ccccc1-2)C(F)(F)F | -16.6% | –
4 | CCCCOC(=O)C(C)Oc1ccc(Oc2ccc(C(F)(F)F)cn2)cc1 (stereo not given) | -6.43% | –
5 | CC(O)C(C)O (stereo not given) | -2.79% | –
6 | COc1cccc([C@H](O)C2CCN(CCc3ccc(F)cc3)CC2)c1OC | 1.18% | –
7 | C1=COCCC1 | -3% | –
8 | CC(C)CC(C)(C)C | -5.22% | –
9 | COC=O | -4.94% [at 6.97 µM] | –
10 | O=C(OCCCCCOC(=O)c1ccccc1)c1ccccc1 | -9.4% | –
11 | OCCCO | 0.111% | –
12 | O=C1c2ccccc2C(=O)C1c1ccc2ccccc2n1 | -14.1% [at 35.3 µM] | –
13 | C=Cc1ccc(C=C)cc1 | -10.2% | –
14 | O=C(C1CCCCC1)N1CC(=O)N2CCCc3ccccc3C2C1 (stereo not given) | -13.9% [at 35.3 µM] | –
15 | CC(C(=O)O)c1ccc(/C=C2\CCCCC2=O)cc1 (stereo not given) | 6.56% [at 35.3 µM] | –
16 | Cc1nc2sccn2c(=O)c1CCN1CCC(=C(c2ccc(F)cc2)c2ccc(F)cc2)CC1 | 0.995% [at 35.3 µM] | –
17 | Cc1cc(C)n(CO)n1 | -8.27% | –
18 | CC1=CC(=C(c2ccc(N)cc2)c2ccc(N)cc2)C=CC1=N | 1.38% [at 6.97 µM] | –
19 | NC(=O)c1ccccc1 | -2.87% | –
20 | CCCc1ccc(OC)cc1 | 4.17% | –

Row | SMILES | cytotoxicity increase | Potency
21 | Cc1ccc2c(Cl)cc(Cl)c(O)c2n1 | -10.9% [at 35.3 µM] | –
22 | CC(C)C/C=C(\C=O)c1ccccc1 | -15.1% | –
23 | O=[N+]([O-])c1ccc(Cl)cc1Cl | 2.98% | –
24 | CC(=O)OCC(=O)[C@@]1(O)CC[C@H]2[C@@H]3CCC4=CC(=O)C=C[C@]4(C)[C@@]3(F)[C@@H](O)C[C@@]21C | -1.89% [at 35.3 µM] | –
25 | O=C(O)c1cccc(C(=O)O)c1C(=O)O | 2.09% | –
26 | NC(=O)c1ccccc1C(N)=O | – | 55.2 µM (active)
27 | CCCCCCCCCCCC(=O)OCC | 1.9% | –
28 | CCC(C)C1N=C(C)C(C)S1 (stereo not given) | 0.247% | –
29 | O=C(O)c1c2ccccc2cc2ccccc12 | -5.9% | –
30 | COC(=O)c1cc(Cl)ccc1[N+](=O)[O-] | 0.607% | –
31 | CC(C)(C)c1cc(C=O)cc(C(C)(C)C)c1O | -9.81% [at 35.3 µM] | –
32 | CCCCCCCCS | 1.16% | –
33 | O=C1c2ccccc2C(=O)C1c1ccc2cc(S(=O)(=O)O)cc(S(=O)(=O)O)c2n1 | -22.7% | –
34 | COc1ccc(/C(C)=C/C(=O)O)c(OC)c1 | -10% [at 35.3 µM] | –
35 | Cc1ccc(NC(=O)c2ccc(CN3CCN(C)CC3)cc2)cc1Nc1nccc(-c2cccnc2)n1 | 9.79% [at 35.3 µM] | –
36 | CS(C)=O | -11.1% | –
37 | Nc1cccc2c(=O)[nH][nH]c(=O)c12 | 1.11% | –
38 | CCC(=O)O[C@]1(C(=O)COC)[C@@H](C)C[C@H]2[C@@H]3CCC4=CC(=O)C=C[C@]4(C)C3(F)[C@@H](O)C[C@@]21C (stereo not given in full) | -10.7% [at 35.3 µM] | –
39 | CCCOC(C)=O | -4.56% | –
40 | O=C(O)c1ccc2cc(O)ccc2c1 | 3.39% | –

Reference: PubChem BioAssay (Tox21)
